# Source: PubChem BioAssay
# GCN5L2 inh: blocks human GCN5L2 histone acetyltransferase; Q92830; Potency, µM (top dose mostly 58.9 µM), for the others: at the highest dose activity change, negative = inhibition, hits mostly inhibitors; actives 0.21% (n = 390,000); GCN5L2 HAT assay, ThioGlo1 CoA-SH fluorescence
# Target sequence (Q92830 whole entry, looked up): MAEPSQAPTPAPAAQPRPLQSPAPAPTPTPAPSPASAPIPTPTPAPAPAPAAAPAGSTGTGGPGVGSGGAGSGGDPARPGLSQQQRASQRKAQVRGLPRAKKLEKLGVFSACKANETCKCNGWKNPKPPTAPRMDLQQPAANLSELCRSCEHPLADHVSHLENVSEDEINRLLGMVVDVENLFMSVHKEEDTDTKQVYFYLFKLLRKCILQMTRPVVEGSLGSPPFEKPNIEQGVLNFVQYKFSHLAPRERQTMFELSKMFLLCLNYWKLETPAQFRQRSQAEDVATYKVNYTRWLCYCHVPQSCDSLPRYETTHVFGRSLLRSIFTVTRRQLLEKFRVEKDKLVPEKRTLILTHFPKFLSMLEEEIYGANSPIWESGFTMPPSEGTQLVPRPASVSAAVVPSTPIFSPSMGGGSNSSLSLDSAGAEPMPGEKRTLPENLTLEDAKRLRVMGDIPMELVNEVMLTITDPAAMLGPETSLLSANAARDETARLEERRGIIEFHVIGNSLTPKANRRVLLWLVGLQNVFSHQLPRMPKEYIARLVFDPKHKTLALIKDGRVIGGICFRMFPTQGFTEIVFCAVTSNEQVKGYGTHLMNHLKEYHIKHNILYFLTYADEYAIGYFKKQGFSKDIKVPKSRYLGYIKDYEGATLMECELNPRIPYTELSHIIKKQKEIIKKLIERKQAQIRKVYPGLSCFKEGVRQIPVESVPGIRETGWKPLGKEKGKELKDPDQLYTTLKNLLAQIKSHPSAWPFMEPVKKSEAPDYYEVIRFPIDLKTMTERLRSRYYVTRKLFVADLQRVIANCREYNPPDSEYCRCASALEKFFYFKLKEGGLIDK
#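 Enzyme at 20nM final was mixed with library compounds for 15 min at room temperature. Peptide H3(1-25) at 75uM, acetyl-CoA at 70uM and ThioGlo1 at 50uM were then added. Plates were read immediately and after 20 min (Ex340nm/Em540nm).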
# BLM helicase inh: blocks DNA unwinding by human BLM helicase | Potency, µM (titrated, usually from 56.1 µM), without a hit: at the highest dose activity change, negative = inhibition, most hits filed as inhibitors | recombinant BLM DNA unwinding, fluorescence dequenching | actives 0.2% (n = 350,000);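 note: plate controls were vehicle for no effect and no enzyme for full effect; nearly all actives have a fitted effect of over 35% in size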
# JMJD2E inh: inhibitors of human JMJD2E histone demethylase; B2RXH2; JMJD2E catalytic domain, FDH-coupled NADH fluorescence (FDH is formaldehyde dehydrogenase); Potency, µM (top dose mostly 57.1 µM), for inactives: top-dose activity change, negative = inhibition, actives largely listed as inhibitors; actives 1.6% (n = 230,000); active = well fitted inhibition curve with a large enough effect, not every such curve was filed as active; inconclusive = small, poorly fitted or top-dose-only effect, or another doubt; inactive = no such curve, though single readings can be large or run the other way;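 note: 0% = wells with enzyme and -100% = buffer wells without enzyme; nearly all actives have a fitted effect of over 50% in size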
# APE1 inh: inhibitors of human APE1 endonuclease; P27695; actives 0.35% (n = 350,000); recombinant APE1, TAMRA/BHQ-2 abasic DNA cleavage fluorescence; Potency, µM (series often up to 65.8 µM), inactives show at the highest dose activity change, negative = inhibition, most hits filed as inhibitors;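 note: plate controls were vehicle for no effect and reference inhibitor for full effect; nearly all actives have a fitted effect of over 55% in size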
#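 Substrate: short duplex with […] THF abasic site, 5'-TAMRA and 3'-BHQ-2, 50 nM final. APE1 at 0.75 nM, preincubated 15 min RT with compound. Fluorescence increase from first to third read measured activity.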
# RECQ1 helicase: RECQ1 (human) helicase inhibition; AID 2549; P46063; RECQ1 DNA unwinding, red fluorescence kinetic read; Potency, µM (doses to about 57.3 µM), for inactives: at the top dose activity, negative = inhibition, usual class: inhibitors; actives 0.54% (n = 240,000);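 note: plate controls were vehicle for no effect and no enzyme for full effect; nearly all actives have a fitted effect of over 30% in size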
#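 50 nM RECQ1T1 preincubated 15 min with compound in Tris pH 8.0 buffer with MgCl2, DTT, Tween-20 and 2.5 ug/ml poly(dI-dC); started with 200 nM TAMRA/BHQ-2 forked duplex and 2 mM ATP. Unwinding read as fluorescence (525/598 nm), two reads 2 h apart.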
# TDP1 inh: TDP1 (human) enzyme inhibition; Q9NUW8; recombinant TDP1, AlphaScreen DNA substrate cleavage; Potency, µM (highest dose often 130 µM), for the others: top-dose activity change, negative = inhibition, actives largely listed as inhibitors; actives 0.28% (n = 350,000); note: nearly all actives have a fitted effect of over 40% in size
#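 AlphaScreen read-out: signal falls as enzyme removes the 3' tyrosine-FITC from a 5'-biotinylated DNA oligo (15 nM, 5 min, RT). Enzyme was E. coli-made recombinant Tdp1 at 1 nM, exposed to compound for 15 min beforehand; beads 10 ug/ml, 10 min.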
# The depositor's hits bear a star; i = inactive; u = inconclusive; x = not tested or not shown; ! = repeats disagree; [ ] = another dose, or the depositor's remark. This excerpt belongs to a sample that is enriched for hits. Unless noted, calls come from the whole dose curve; as a rule, active = well fitted curve in the direction sought with a large enough effect; inconclusive = small, poorly fitted or top-dose-only effect, or another doubt; inactive = no such curve, though single readings can be large; an effect the other way counts as inactive or inconclusive. Unless noted, % is set by controls: 0 for no effect and ±100 for the full control effect; potency is the fitted concentration of half-maximal effect.
SMILES,GCN5L2 inh,BLM helicase inh,JMJD2E inh,APE1 inh,RECQ1 helicase,TDP1 inh
CN1C(=O)C(=Cc2ccccc2OCc2ccc(Cl)cc2)C(=O)N(C)C1=O,-8.2%,-0.9%,20µM*,1.3%,-2.4%,x
CCCCC/C=C\C/C=C\C/C=C\C/C=C\CCCC(=O)NCCO,-5.3%,u,-4.2%,1.2%,-2.8%,9.8%
COc1cccc([C@@]2(O)CCCCC2CN(C)C)c1 (some centres not stated),-5.3%,-0.6%,x,-6.2%,-5.0%,7.5%
CC[C@H](C)[C@H](NC(=O)[C@H](CO)NC(=O)[C@H](CC(N)=O)NC(=O)[C@H](CC(C)C)NC(=O)[C@H](Cc1ccc(O)cc1)NC(=O)[C@H](CCCCN)NC(=O)[C@H](CCCCN)NC(=O)[C@@H](NC(=O)[C@H](C)NC(=O)[C@H](CCSC)NC(=O)[C@H](CCC(N)=O)NC(=O)[C@H](CCCCN)NC(=O)[C@H](CCCNC(=N)N)NC(=O)[C@H](CC(C)C)NC(=O)[C@H](CCCNC(=N)N)NC(=O)[C@@H](NC(=O)[C@H](Cc1ccc(O)cc1)NC(=O)[C@H](CC(N)=O)NC(=O)[C@H](CC(=O)O)NC(=O)[C@@H](NC(=O)[C@H](Cc1ccccc1)NC(=O)[C@@H](NC(=O)[C@H](C)NC(=O)[C@H](CC(=O)O)NC(=O)[C@H](CO)NC(=O)[C@@H](N)Cc1cnc[nH]1)C(C)C)[C@@H](C)O)[C@@H](C)O)C(C)C)C(=O)N[C@@H](CC(C)C)C(=O)N[C@@H](CC(N)=O)C(N)=O,8.0%,8.0%,x,14.4%,-1.3%,14.8%
CCCCC/C=C\C/C=C\C/C=C\C/C=C\CCCC(=O)NCC(=O)O,6.31µM*,-12.2%,22.4µM*!,u,3.55µM*!,31.6µM*!
CCOC(=O)C1OC1(C)c1ccccc1 (configuration not stated),x,x,x,0.5%,-5.3%,10.4%
O=C1NC(=O)N(c2ccccc2)C(=O)/C1=C/C=C/c1ccco1,25.8%,-0.4%,-12.2%,u,u,x
COc1ccc(OC)c([C@@H](O)[C@H](C)N)c1,x,x,x,0.9%,x,x
C=C(Cl)CCl,x,x,x,3.1%,-7.3%,4.8%
Oc1cccc2cccnc12,9.2%,-0.3%,11.2µM*,3.7%,7.8%,10.6%
Cc1cccc(N2C(=O)/C(=C/c3ccc(CN(CCC#N)S(C)(=O)=O)o3)C(=O)NC2=S)c1,-13.7%,-7.7%,-21.4%,u,17.8µM*,-2.3%
Cc1ccc(OCCOc2cccc(C=C3C(=O)NC(=O)NC3=O)c2)c(C)c1,u,-5.7%,x,41.4%,x,79.4µM*
C=C1CCC(O)C/C1=C\C=C1/CCCC2(C)C1CCC2C(C)CCCC(C)C (configuration not stated),x,-16.3%,-12.0%,-6.2%,-4.4%,-2.4%
CCCCC/C=C\C/C=C\C/C=C\C/C=C\CCCC(=O)Nc1ccc(O)cc1,-18.7%,-25.7%,6.2%,u,7.5%,0.0%
O=C(O)c1ccc[nH]c1=S,-4.4%,-0.2%,17.8µM*,3.1%,-4.8%,-2.7%
Cc1c(O)c(=O)ccn1C,3.4%,-4.2%,7.94µM*,9.0%,10.9%,4.8%
O=C(O)c1cccc2nc3ccccc3nc12,-8.0%,-9.5%,-14.6%,18.0%,-9.9%,6.0%
O[N+]1=CC=CCC1=S.On1ccccc1=S.[Zn],10.2%,-20.8%,2.51µM*,-4.5%,i,x
O=C(CCl)c1ccccc1,x,x,x,-2.7%,-4.3%,2.5%
COc1ccc(/C=C2/C(=O)NC(=O)N(Cc3ccco3)C2=O)cc1,u,0.0%,-2.0%,13.1%,-15.1%,-5.9%
COC(=O)[C@@H]1[C@H]2CC[C@@H](C[C@H]1OC(=O)c1ccccc1)N2C,x,x,x,-3.3%,x,x
CCCCC/C=C\C/C=C\CCCCCCCCCC(=O)NCCO,x,-3.9%,0.5%,0.5%,2.1%,3.1%
CCCCC/C=C\C/C=C\C/C=C\C/C=C\CCCC(=O)NCCCC(=O)O,14.1µM*,99.9%,-0.7%,-6.7%,-24.7%,-4.1%
CCCCC/C=C\C/C=C\C/C=C\C/C=C\CCCC(=O)Nc1ccc(O)cc1C,-17.1%,-22.7%,x,u,-15.9%,11.5%
Cc1ccc(N2C(=O)/C(=C/c3ccc(CN(CCC#N)S(C)(=O)=O)o3)C(=O)NC2=S)cc1C,-13.5%,-17.0%,-0.3%,u,25.1µM*,-1.0%
SMILES,GCN5L2 inh,BLM helicase inh,JMJD2E inh,APE1 inh,RECQ1 helicase,TDP1 inh
CN(C(=O)Oc1cccc2cccnc12)c1ccccc1,-2.3%,1.6%,0.5%,-0.8%,-2.7%,5.2%
N=C1/C(=C/c2ccc(OC(=O)c3ccco3)cc2)C(=O)N=C2SC=CN12,-7.4%,-11.7%,14.1µM*,-0.7%,i,2.6%
CCCCC/C=C\C/C=C\C/C=C\C/C=C\CCCC(=O)NCCc1ccc(O)c(O)c1,17.8µM*,-23.0%,6.7%,u,-1.5%,-6.1%
CC1(C)OC(c2ccccc2)=C/C(=C/C=C2C(=O)NC(=O)NC2=O)O1,-4.4%,-15.3%,-5.0%,-3.6%,25.1µM*,-1.1%
O=c1oc2ccccc2c(O)c1C(c1ccc([N+](=O)[O-])cc1)c1c(O)c2ccccc2oc1=O,22.4µM*,-14.3%,u,u,u,7.2%
CN1/C(=C\C=C2C(=O)NC(=O)NC2=O)C(C)(C)c2ccccc21,-5.4%,2.0%,-22.0%,2.7%,-13.9%,4.9%
CCCCCCCCCOc1ccc2[nH]cc(CCN)c2c1,u,15.2%,25.1µM*!,-2.0%,-6.6%,11.0%
Cc1ccc(C=C2C(Cl)=C(Cl)C(Cl)=C2Cl)cc1,-23.9%,-25.4%,-15.3%,15.8µM*,10µM*,x
COc1ccc2[nH]cc(CCN)c2c1,-2.7%,-6.4%,-0.3%,-4.1%,-0.3%,10.9%[56.1 µM]
Fc1ccc(CNCCc2ccccc2)cc1,-13.6%,3.0%,31.6µM*,-3.7%,-0.4%,-5.3%
CCCCC/C=C\C/C=C\C/C=C\C/C=C\CCCC(=O)N(Cc1ccc(O)c(Cl)c1)Cc1ccc(O)c(Cl)c1,u,31.6µM*,x,3.8%,3.9%,-3.1%
CCOc1ccc(N2C(=O)/C(=C/c3ccc(C)o3)C(=O)NC2=S)cc1,-12.6%,-16.2%,x,-19.0%,x,x
C=CCBr,x,x,x,3.1%,5.1%,13.2%
CC(=O)Oc1c2c(c(CC=C(C)C)c3c1C(=O)C1=CC4CC5C(C)(C)OC(C/C=C(\C)C(=O)O)(C4=O)[C@]15O3)OC(C)(CCC=C(C)C)C=C2 (some centres not stated),15.8µM*,22.4µM*,-15.4%,-1.4%,u,9.0%
